The campaign covered roughly 360,000 compounds. About 7,300 (2%) were called active. The entries come from a sample that favours actives as a whole. Unmarked numbers belong to inactive results. No stated cut-off is given here; in the data, active means inhibition above about 50%; inactive means the rest.
Assay: inhibitors of TWEAK-Fn14 signaling, primary screen, luciferase reporter cells, uHTS (AID 1159606)
Conditions: TWEAK-stimulated Fn14 reporter cells, luciferase luminescence, 8 h; at 10 µM; stronger effect = higher value

Going from `CC1=NN(/C(=N\c2nnc(C)s2)Nc2ccccc2)[C@H](c2ccc(C)cc2)S1` to `Cc1cccc(NC(=O)c2ccc(S(=O)(=O)N(C)c3ccccc3)cc2)n1`, the inhibition rises from -7.27% to 31.6%.

First: COC(=O)c1cc2n(n1)CCCNC2=O
Second: COc1ccc2cc(C(=O)NCC3CCCO3)[nH]c2c1 (stereo not drawn)
The inhibition of the first is higher: -0.66% for the first, -11.1% for the second.

First: COc1ccc(C(=O)n2nc(C)c(Br)c2C)cc1OC
Second: COC(=O)c1ccc(OC(=O)c2nn(C)cc2Cl)c(OC)c1
The inhibition of the first is higher: -7.65% for the first, -9.75% for the second.

Compared with `CC(C)CC(CO)N1CCN(C(=O)c2ccc(Cl)cc2Cl)CCC1=O` (stereo not drawn), `CN(c1ccccc1)S(=O)(=O)c1cc(C(=O)N2CCN(c3ncccn3)CC2)ccc1Cl` is lower in inhibition: 10.3% for the first, -62.5% for the second.

Going from `CCOc1ccc(S(=O)(=O)N2CCN=C2Cc2ccccc2)cc1C` to `O=C(CCc1ccc(S(=O)(=O)NC2CCCCC2)cc1)NCc1ccccc1`, the inhibition rises from -1.14% to 1.8%.

Going from `COCCn1c(N)c(NCc2ccccc2)c(=O)[nH]c1=O` to `O=C(Cc1ccccc1)NNC1CC(=O)N(c2ccc(Br)cc2)C1=O` (stereo not drawn), the inhibition rises from -0.79% to 12.9%.

Compared with `O=C1CCCCC1Sc1ccc(Cl)cc1[N+](=O)[O-]` (stereo not drawn), `CC(C)C[C@@H]1COc2cc(N3CCC[C@@H]3CO)ccc2S(=O)(=O)N1` is higher in inhibition: 5.84% for the first, 15.8% for the second.

First: O=C(COC(=O)/C=C/c1ccc(Cl)cc1)NC1CCS(=O)(=O)C1 (stereo not drawn)
Second: CCCCNC(=O)C[C@@H]1C[C@@]2(C(=O)OCC)CCC=C2N(Cc2ccco2)C1=O
The inhibition of the first is lower: -27.7% for the first, 11% for the second.

Going from `CC(=O)Nc1cc(-c2ccccc2N(C)C)cn2c(-c3ccc(F)c(Cl)c3)cnc12` to `COc1cccc(-c2cc(NC(C)=O)c3ncc(-c4cccc(C(C)=O)c4)n3c2)c1`, the inhibition rises from -9.86% to 12.6%.

Compared with `CC(=O)c1cccc(-c2cnc3c(NC=O)cc(-c4ccc(N(C)C)cc4)cn23)c1`, `CC(=O)c1cccc(-c2cnc3c(NC=O)cc(-c4cccc(C(=O)N(C)C)c4)cn23)c1` is lower in inhibition: 19.9% for the first, 6.56% for the second.

First: CC(=O)c1ccc(-c2cnc3c(NC=O)cc(-c4cccc(NS(C)(=O)=O)c4)cn23)cc1
Second: COc1cccc(-c2cnc3c(NC(C)=O)cc(-c4cccc(NC(C)=O)c4)cn23)c1
The inhibition of the first is lower: -8.7% for the first, -0.58% for the second.

Going from `CC1=NNC(=O)C1Cc1c(Cl)cccc1Cl` (stereo not drawn) to `CC1=C(C)CC2C(=O)N(c3cccc4ccccc34)C(=O)C2C1` (stereo not drawn), the inhibition rises from 4.96% to 11.9%.

Going from `O=C(NCc1ccc(F)cc1)c1cc(C2CCCCN2C(=O)C2CCCCC2)on1` (stereo not drawn) to `O=C(CSc1nc2ccccc2c(=O)n1Cc1ccc(F)cc1)NCC1CCCO1` (stereo not drawn), the inhibition falls from 32.6% to -1.57%.

Going from `C=CCSc1nnc2c(n1)-c1cccc3cccc-2c13` to `Cc1cc(Cl)ccc1-c1nc(NCCN(C)C)nc2ccsc12`, the inhibition rises from -43.7% to -11.1%.

Going from `CC(=O)c1c(C)n([O-])c2ccccc2[n+]1=O` to `C[N+](C)(C)CCNC(=O)c1c[nH]c2ccccc12`, the inhibition rises from -13.5% to -3.99%.

Going from `O=C(Nc1cc(S(=O)(=O)N2CCOCC2)ccc1N1CCOCC1)c1c(F)cccc1Cl` to `O=C(CN1CCN(S(=O)(=O)c2ccc(Br)cc2)CC1)Nc1ccccc1C(=O)c1ccccc1`, the inhibition rises from -8.44% to -6.36%.

Going from `CC(C)(C)NC(=O)CN(C(=O)c1csnn1)c1ccccc1-c1ccccc1` to `O=C(NCCc1ccc(F)cc1)c1n[nH]c2ccccc12`, the inhibition falls from -13.7% to -18.2%.

`COC(=O)C1NN=C(C(=O)c2ccc(Br)cc2)C1c1cccc(Br)c1` (stereo not drawn) gave an inhibition of 48.4%.

With `COc1ccc(C(=O)n2nc(-c3ccc(Cl)cc3)nc2N)cc1OC` the inhibition was 64.1% (active).
For `CN(c1ccccc1)S(=O)(=O)c1cc(C(=O)Nc2nc3ccccc3[nH]2)ccc1Cl`, the inhibition was 78.9% (active).
In the case of `CC(=O)c1cccc(-c2cnc3c(NC=O)cc(-c4ccccc4Oc4ccccc4)cn23)c1`, the inhibition was 55.7% (active).
In the case of `CC(=O)Nc1cccc(-c2cc(NC(C)=O)c3ncc(-c4ccccc4)n3c2)c1`, the inhibition was 89.2% (active).
With `CC(=O)Nc1cccc(-c2cc(NC=O)c3ncc(-c4ccc(F)c(Cl)c4)n3c2)c1` the inhibition was 82.2% (active).
In the case of `Cc1ccc(N2C(=O)CC(Nc3cccc4ccccc34)C2=O)cc1` (stereo not drawn), the inhibition was 51.9% (active).
With `O=C(NCCCO)c1cc2c([nH]c3ccccc32)c(-c2ccc(F)cc2)n1` the inhibition was 54.8% (active).
In the case of `O=C(NCC1CCCO1)c1cc2c([nH]c3ccccc32)c(-c2ccc(F)cc2)n1` (stereo not drawn), the inhibition was 51% (active).

Source: PubChem BioAssay AID1159606 (Sanford-Burnham Center for Chemical Genomics, 2016)
